High-throughput results: PubChem, National Center for Advancing Translational Sciences (NCATS)
HPGD inh: qHTS Assay for Inhibitors of HPGD (15-Hydroxyprostaglandin Dehydrogenase); purified HPGD, NADH fluorescence kinetic, PGE2 substrate; Potency, µM, without a hit: at the highest dose activity change, negative = inhibition, usual class: inhibitors; actives 4.3% (n = 150,000); active = well fitted inhibition curve with a large enough effect, not every such curve was filed as active; inconclusive = small, poorly fitted or top-dose-only effect, or another doubt; inactive = no such curve, though single readings can be large or run the other way; note: potency is the fitted concentration of half-maximal effect; % is set by controls: 0 for no effect and ±100 for the full control effect
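20 nM HPGD preincubated 15 min at room temperature with compound in 50 mM Tris-HCl pH 8, 0.01% Tween 20. Started with 1 mM NAD+ and 30 uM prostaglandin E2; NADH fluorescence (360/450 nm) read 5 times over 30-s intervals, last minus first.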
HttQ103 aggreg: qHTS Multiplex Assay to Identify Dual Action Probes in a Cell Model of Huntington: Aggregate Formation (GFP); PC12 HttQ103-GFP aggregates, Acumen cytometry, 40 h; Potency, µM (doses to about 46.1 µM), without a hit: top-dose activity change, negative = inhibition, hits mostly inhibitors; actives 1.1% (n = 220,000); AID 1688, 2009; note: potency is the fitted concentration of half-maximal effect; % is set by controls: 0 for no effect and ±100 for the full control effect; nearly all actives have a fitted effect of over 60% in size
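Huntingtin Q103 exon 1–GFP aggregates in induced PC12 cells (100 nM tebufenozide) were quantified by cytometry from lysates, with compounds dosed in titration.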
IMPase inh: qHTS Assay for Identifying the Cell-Membrane Permeable IMPase Inhibitors | 120,000 tested, under 10 active | inhibition (IP1 accumulation), % at 46.1 µM | CHO-M1 cells, IP1 accumulation, HTRF TR-FRET ratio | Inositol monophosphatase 1 (Rattus norvegicus), P97697 | AID 901, 2007; active = well fitted curve in the direction sought with a large enough effect in the signal ratio, not every such curve was filed as active; inconclusive = small, poorly fitted or top-dose-only effect, or a change in a side signal; inactive = no such curve, though single readings can be large or run the other way; the % refers to the signal ratio;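 note: cells stimulated with carbachol in lithium chloride buffer; plate controls were DMSO basal wells for no effect and reference inhibitor wells for full effect; higher means more IMPase inhibition seen as more IP1 and lower FRET ratio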
Target sequence (P97697 whole entry, looked up): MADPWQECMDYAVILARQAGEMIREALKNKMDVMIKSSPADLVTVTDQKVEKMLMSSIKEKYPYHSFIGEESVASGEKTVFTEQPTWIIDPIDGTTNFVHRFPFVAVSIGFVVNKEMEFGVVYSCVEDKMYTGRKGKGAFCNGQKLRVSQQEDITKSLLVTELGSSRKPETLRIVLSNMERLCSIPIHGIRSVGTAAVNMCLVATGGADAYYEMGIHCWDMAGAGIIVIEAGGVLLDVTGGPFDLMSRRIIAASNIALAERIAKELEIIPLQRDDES
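Seeded CHO-M1 cells were dosed with compound at up to 46 uM, stimulated with carbachol for 30 min, then lysed in IP-One detection reagents. Higher IP1 lowers the TR-FRET signal.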
HTT cytoprotect: qHTS Multiplex Assay to Identify Dual Action Probes in a Cell Model of Huntington: Cytoprotection (ATP) | PC12 HTT-Q103 induced, cytoprotection, ATP luminescence, 40 h | Potency, µM (top dose mostly 56.4 µM), for inactives: cytoprotection (ATP increase), hits mostly activators | actives 0.14% (n = 230,000) | AID 1471, 2008; note: potency is the fitted concentration of half-maximal effect; % of control where 0% means no effect; nearly all actives have a fitted effect of over 45% in size
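Compounds added alongside 100 nM tebufenozide, which induces toxic Q103 huntingtin exon 1-GFP in stable PC12 cells; surviving cells quantified by luminescent ATP measurement. Medium: phenol red-free DMEM, 5% equine and 5% calf serum.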
IMPase Li cell: qHTS Assay for Identifying the Cell-Membrane Permeable IMPase Inhibitors: Potentiation with Lithium | actives 0.35% (n = 210,000) | CHO-M1 cells, IP1 TR-FRET (IP-One), carbachol + lithium | Potency, µM (titrated, usually from 59.4 µM), inactives show top-dose activity, negative = IMPase inhibition, hits mostly inhibitors | AID 1457, 2008;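 note: IP1 builds up when IMPase is blocked and the TR-FRET signal falls; potency is the fitted concentration of half-maximal effect; plate controls were basal vehicle for no effect and high inhibitor control for full effect; nearly all actives have a fitted effect of over 50% in size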
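Lithium-sensitised IP1 accumulation assay; M1-expressing CHO cells treated 30 min at 37C with compound. Competitive antibody detection by time-resolved FRET followed a 10 min room-temperature lysis step.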
ALDH1A1 block: qHTS Assay for Inhibitors of Aldehyde Dehydrogenase 1 (ALDH1A1) | Purified ALDH1A1, NADH fluorescence, propionaldehyde substrate | Potency, µM (series often up to 75.3 µM), for the others: top-dose activity, negative = inhibition, most hits filed as inhibitors | actives 7.3% (n = 220,000); active = well fitted inhibition curve with a large enough effect, not every such curve was filed as active; inconclusive = small, poorly fitted or top-dose-only effect, or another doubt; inactive = no such curve, though single readings can be large or run the other way;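 note: potency is the fitted concentration of half-maximal effect; plate controls were no enzyme wells and a reference inhibitor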
Target sequence (P00352 whole entry, looked up): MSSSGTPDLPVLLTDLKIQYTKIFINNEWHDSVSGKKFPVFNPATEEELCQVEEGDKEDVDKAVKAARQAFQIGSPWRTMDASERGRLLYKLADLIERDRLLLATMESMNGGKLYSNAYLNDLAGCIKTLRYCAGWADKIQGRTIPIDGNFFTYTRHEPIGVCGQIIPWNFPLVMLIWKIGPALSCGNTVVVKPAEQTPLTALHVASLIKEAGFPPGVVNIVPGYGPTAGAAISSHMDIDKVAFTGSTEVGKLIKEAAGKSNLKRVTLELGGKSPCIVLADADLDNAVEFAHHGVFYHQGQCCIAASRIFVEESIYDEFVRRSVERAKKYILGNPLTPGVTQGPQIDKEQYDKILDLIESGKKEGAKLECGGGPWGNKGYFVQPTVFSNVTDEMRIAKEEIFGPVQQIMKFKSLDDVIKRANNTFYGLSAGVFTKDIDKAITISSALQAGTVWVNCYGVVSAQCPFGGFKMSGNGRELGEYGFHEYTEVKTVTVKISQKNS
The depositor's hits bear a star; ? = inconclusive; · = not tested or not shown; [ ] = another dose, or the depositor's remark. Most compounds without a hit are left out; they make up all but 9.4% or so of the library. Unless noted, calls come from the whole dose curve; as a rule, active = well fitted curve in the direction sought with a large enough effect; inconclusive = small, poorly fitted or top-dose-only effect, or another doubt; inactive = no such curve, though single readings can be large; an effect the other way counts as inactive or inconclusive.

SMILES	HPGD inh	HttQ103 aggreg	IMPase inh	HTT cytoprotect	IMPase Li cell	ALDH1A1 block
O=C(Nc1ccc(Oc2ccc(NC(=O)C3CCCO3)cc2)cc1)C1CCCO1 (stereo not drawn)	1.4µM*	11%[9.22 µM]	-3	-12%[10 µM]	-2%[38.3 µM]	?
CCOC(=O)Cc1nnc2c(Nc3ccccc3F)nc3nonc3n12	-2%	16µM*	23	-1%[10 µM]	14%[38.3 µM]	4%
CCOC(=O)/C=C1\CC(=O)Nc2cc(C)c(C)cc2N1	51%	2%	-3	-16%	-3%[38.3 µM]	-2%
CCCN(CCC)C(=O)Cn1c(=O)n(Cc2ccc(C(=O)NCCc3ccc(OC)c(OC)c3)cc2)c(=O)c2ccccc21	·	·	-9	·	·	·
CCOC(=O)C(C(=O)c1ccccc1)[C@H](CCc1ccccc1)NC(=O)OC (stereo partly drawn)	-4%	·	·	13%	14%	-3%
CCCCn1c(/N=C/c2ccc(N(C)C)cc2)nc2ccccc21	-16%	-14%	-1	-16%[10 µM]	0%	2.8µM*
CC(C)(C)c1ccc(C(=O)NC2(C(F)(F)F)NC(=O)N(CCc3ccccc3)C2=O)cc1 (stereo not drawn)	·	·	9	·	·	·
CN(C)c1ccc(C(C#N)c2ccccc2)nn1 (stereo not drawn)	·	-13%	·	22%	-10%	10µM*
COc1ccc(C(=O)c2ccc(N3CCOCC3)cc2)c(OC)c1	·	?	-9	11%	·	1.1µM*
O=C(Cn1ncc(N2CCOCC2)c(Cl)c1=O)c1ccc(Cl)cc1	·	15%	·	23%	6%	-7%
CC(C)(Cc1c[nH]c2ccccc12)NCC(O)COc1ccccc1C#N (stereo not drawn)	·	-11%	·	-55%	·	·
O=C1N/C(=C/c2cccn2-c2ccc(F)cc2)C(=O)N1Cc1ccccc1F	-2%	-22%	·	-5%[10 µM]	-4%	?
CCOC(=O)c1c(-c2ccc(C)o2)csc1NC(=O)CN1CCCCC1	·	8%	·	-8%[10 µM]	14%	?
Cc1ccc(C(CC(=O)N2CCCC2)c2ccccc2)c(O)c1C (stereo not drawn)	7.9µM*	2%	6	14%[10 µM]	26%[38.3 µM]	6%
Cc1ccc(NS(=O)(=O)c2cc(C(=O)O)ccc2Cl)cc1C	-3%	·	·	·	·	5%
COC(=O)c1ccc(C(NC(=O)OCc2ccccc2)/C(=C/[C@@H](C)C(=O)N(C)C)c2cccnc2)cc1 (stereo partly drawn)	0%	·	·	-33%	0%	-2%
Cc1ccc2[nH]c(=O)c(CN(Cc3ccccc3)Cc3nnnn3C3CCCC3)cc2c1	-8%	?	6	-12%[10 µM]	45%[38.3 µM]	14µM*
O=c1cc(-c2c(F)c(F)c(F)c(F)c2F)oc2ccccc12	-21%	-20%	0	?	25%[38.3 µM]	16µM*
O=C1C2=CC[C@H]3C(=O)N(c4cccc(Oc5ccccc5)c4)C(=O)[C@@H]3[C@@H]2[C@H](O)[C@@H]2O[C@H]12	·	·	·	?	·	-3%[13.5 µM]
CCn1c(C)nc([N+](=O)[O-])c1Sc1ccc(F)cc1	-27%	30%	·	·	-3%	?
CN1CCN(CCCCOc2ccccc2C=O)CC1	·	·	·	·	12%	22µM*
COc1ccc(NC(=O)C2CCC(CNS(=O)(=O)c3cccs3)CC2)cc1OC (stereo not drawn)	·	3%	11	-31%	-5%	5µM*
CCN(C(=O)CCc1nc(-c2ccccc2F)no1)c1cc(OC)ccc1OC	22µM*	-11%	2	5%[10 µM]	22%[38.3 µM]	?
Cc1nc(N2CCOCC2)nc(N2CCCCC2)c1[N+](=O)[O-]	-2%	-28%	·	9%[0.074 µM]	4%	16µM*
CCOC(=O)C1(N(CC)CC)Sc2cc(C)ccc2NC1=O (stereo not drawn)	-22%	13%	-18	-36%	10%[38.3 µM]	?
SMILES	HPGD inh	HttQ103 aggreg	IMPase inh	HTT cytoprotect	IMPase Li cell	ALDH1A1 block
COc1ccc(-n2c(SCC(=O)C(C)(C)C)nc3ccsc3c2=O)cc1	·	11%	·	-53%	7%	-12%
CCN(CC)S(=O)(=O)c1ccc2c(c1)nc(SCC(N)=O)n2-c1ccc(OC)cc1	22µM*	14%[9.22 µM]	7	-2%	-17%[38.3 µM]	?
CCOc1ccccc1N1CCN(C(=O)CCCN2C(=O)c3cccc4cccc(c34)C2=O)CC1	-21%	20µM*	7	-16%[10 µM]	14%	?
Clc1ccccc1-c1nnc(-c2ccccc2Cl)o1	16µM*	1%	9	-4%[10 µM]	13%	-9%
Cc1ccsc1C1C2=C(CC(C)(C)CC2=O)Nc2ncnn21 (stereo not drawn)	?	11%	-1	-9%	22%[38.3 µM]	11µM*
COc1ccccc1NC(CC(=O)c1ccccc1)C(=O)OCC(=O)c1ccc(C)c(C)c1 (stereo not drawn)	-17%	-4%	-2	-4%[10 µM]	4%	7.1µM*
CN(C)/C=C/C(=O)c1ccc(Oc2ccccc2)cc1	·	2%	·	-9%[10 µM]	3%	?
Cc1cc(NC(=O)CCC(=O)N(c2ccccc2)C(C(=O)NC2CCCC2)c2ccccc2)no1 (stereo not drawn)	-6%	1%	0[0.369 µM]	0%[10 µM]	3%	25µM*
COC(=O)Oc1ccc(/C=N/NC(=O)CSCc2ccccc2Br)cc1OC	-5%	?	13	-9%	54%[38.3 µM]	13µM*
CNc1ccc(Br)cc(C(=O)/C=C/c2ccc(Cl)cc2Cl)c1=O	·	15%[9.22 µM]	·	7%[10 µM]	15%	?
CN1C(=O)C(O)(CC(=O)/C=C/c2ccco2)c2cc(Br)ccc21 (stereo not drawn)	·	18%	·	22%	8%	24µM*
CC(=O)OC(C)(C)N=Nc1ccc(Br)cc1	·	·	·	1%[10 µM]	·	·
COc1ccc(CCNCc2csc3nc4ccccc4n23)cc1OC	-8%	7.1µM*	7	-18%	1%[38.3 µM]	-5%
CN(C)S(=O)(=O)c1ccc(C(=O)Nc2ccccc2SCCC#N)cc1	·	3%	·	-18%	2%	16µM*
CN1CCc2c(sc3c2C(=O)NC(c2ccc(C(C)(C)C)cc2)N3)C1 (stereo not drawn)	·	·	-7	·	·	·
COc1ccc(S(=O)(=O)N(CC(=O)Nc2cccnc2)c2ccc(Cl)cc2)cc1	·	·	4	·	·	·
Cc1cccn2c(=O)c(/C=C(\C#N)c3nc4ccccc4s3)c(Oc3ccc(Br)cc3)nc12	·	·	5	·	·	·
CCn1c(SCC(=O)NCC2CCCO2)nnc1-c1c[nH]c2ccccc12 (stereo not drawn)	32µM*	11%	0	6%[0.074 µM]	7%[38.3 µM]	-19%
CCCNC(=O)CN1C(=O)NC(CCSC)C1=O (stereo not drawn)	·	-8%[9.22 µM]	·	9%[10 µM]	·	·
